In PubChem BioAssay (Tox21):
Results filed as inconclusive are left out. Activity calls are given as the source filed them. Unless noted, the call rests on the fitted dose curve.

Test system: not listed separately
Test: qHTS assay to identify small molecule agonists of the AP-1 signaling pathway (AID 1159526)
Conditions: ME-180 (cervical carcinoma) AP-1-bla reporter, beta-lactamase FRET ratio, 5 h; series mostly up to 76.8 µM; activation: at the top concentration
On the % scale 0 is the no-effect control and ±100 the full control effect.

Row | Structure (SMILES) | activation
1 | Cc1cccc(C)c1NC(=O)CC12CCCN1CCC2 | 4.65% [at 35.3 µM] (inactive)
2 | C[C@@H]1C[C@H]2[C@@H]3C[C@H](F)C4=CC(=O)C(Cl)=C[C@]4(C)[C@@]3(F)[C@@H](O)C[C@]2(C)[C@@]1(O)C(=O)CO | 0.899% [at 35.3 µM] (inactive)
3 | C=CC(=O)OCCCl | 6.97% (inactive)
4 | C[N+]1(CC2COC(c3ccccc3)(c3ccccc3)O2)CCCCC1 (stereo not given) | -1.1% [at 15.8 µM] (inactive)
5 | CO[Si](C)(OC)c1ccccc1 | 12.1% (inactive)
6 | CC(C)[C@H]1CC[C@@H](C)CC1=O | -3.25% (inactive)
7 | Cc1nc(C2CCCCC2)c(-c2ccc(S(N)(=O)=O)c(F)c2)o1 | -8.24% [at 35.3 µM] (inactive)
8 | CCOC(=O)COC(=O)c1ccccc1C(=O)OCC | -9.02% (inactive)
9 | CCOC(=O)c1cnc2c(cnn2CC)c1NN=C(C)C | 1.54% [at 35.3 µM] (inactive)
10 | CC(=O)c1ccc2ccccc2c1 | 8.18% (inactive)
11 | COc1ccc2cc1Oc1cc3c(cc1OC)CC[N+](C)(C)[C@H]3Cc1ccc(cc1)Oc1c(OC)c(OC)cc3c1[C@@H](C2)[N+](C)(C)CC3 | -6.01% [at 35.3 µM] (inactive)
12 | O=S(=O)(O)c1cccc2ccccc12 | -0.802% (inactive)
13 | C1CCC2(CCCCO2)OC1 | -1.94% (inactive)
14 | C[C@H]1C[C@H]2[C@@H]3CCC4=CC(=O)C=C[C@]4(C)[C@H]3C(=O)C[C@]2(C)[C@@]1(O)C(=O)CO | -0.861% [at 35.3 µM] (inactive)
15 | CC1=NN(c2cc(S(=O)(=O)O)ccc2Cl)C(=O)C1N=Nc1ccccc1 (stereo not given) | 8.83% (inactive)
16 | O=S(=O)(O)c1cccc(S(=O)(=O)O)c1 | 1.04% (inactive)
17 | Nc1ccncc1N | 0.685% [at 35.3 µM] (inactive)
18 | CCN(Cc1ccccc1)c1ccccc1 | 6.25% (inactive)
19 | CC[N+](CC)(CC(=O)Nc1c(C)cccc1C)Cc1ccccc1 (tested in a mixture with another compound) | 2.89% [at 35.3 µM] (inactive)

Row | Structure (SMILES) | activation
20 | CN(C)CCCN(C)CCCN(C)C | -9% (inactive)
21 | Cc1ccnc(NS(=O)(=O)c2ccc(N)cc2)n1 | 0.824% [at 35.3 µM] (inactive)
22 | CCCCCCCCCCCCCCCCCCO | -0.492% [at 35.3 µM] (inactive)
23 | O=C(O)Cc1csc(-c2ccc(Cl)cc2)n1 | -4.64% [at 35.3 µM] (inactive)
24 | NC(=O)N1c2ccccc2CC(=O)c2ccccc21 | 2.57% [at 35.3 µM] (inactive)
25 | CCCCCC(C)N (stereo not given) | -1.78% [at 35.3 µM] (inactive)
26 | Nc1ccn([C@@H]2O[C@H](CO)[C@@H](O)[C@@H]2O)c(=O)n1 | 0.623% (inactive)
27 | CN1CCC(=C2c3ccccc3CCc3cccnc32)CC1 | 11.2% [at 35.3 µM] (inactive)
28 | CCCCc1nc(Cl)c(CO)n1Cc1ccc(-c2ccccc2-c2nn[nH]n2)cc1 | -6.55% [at 35.3 µM] (inactive)
29 | c1ccc2sc(SN3CCOCC3)nc2c1 | 5.69% [at 35.3 µM] (inactive)
30 | CCN(C=O)CC | -0.353% (inactive)
31 | CC(=O)C1CCCCC1=O (stereo not given) | -0.155% (inactive)
32 | COc1cc(-c2ccc(=O)[nH]n2)ccc1OC(F)F | 11% [at 35.3 µM] (inactive)
33 | CCCc1ncc(C[n+]2ccccc2C)c(N)n1 | 8.18% [at 35.3 µM] (inactive)
34 | O=C(CO)[C@@H](O)[C@H](O)[C@H](O)CO | -4.32% (inactive)
35 | CC(CC=O)CC(C)(C)C (stereo not given) | -0.629% (inactive)
36 | Clc1cc(Cl)c(Cl)nc1Cl | -3.91% (inactive)
37 | CCNS(=O)(=O)c1ccc(C)cc1 | 0% (inactive)
38 | Cc1coc2ccccc2c1=O | 8.18% [at 35.3 µM] (inactive)

Biological target: Retinoic acid receptor RXR-alpha (Homo sapiens) (UniProt P19793)
Test: qHTS assay to identify small molecule agonists of the RXR signaling pathway (AID 1159527); further: nearly all actives have a fitted effect of over 35% in size
Conditions: HEK293T RXRa-UAS-bla, beta-lactamase ratio, 16 h; series mostly up to 76.8 µM; activation: at the top concentration
Summary of the method: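 16 hr incubation of compound-treated RXR-alpha-UAS-bla HEK 293T cells (2% charcoal-stripped FBS, 37 C) preceded a 2 hr room-temperature LiveBLAzer FRET substrate step and blue/green fluorescence measurement.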

Retinoic acid receptor RXR-alpha (Homo sapiens), sequence (P19793 whole entry, looked up): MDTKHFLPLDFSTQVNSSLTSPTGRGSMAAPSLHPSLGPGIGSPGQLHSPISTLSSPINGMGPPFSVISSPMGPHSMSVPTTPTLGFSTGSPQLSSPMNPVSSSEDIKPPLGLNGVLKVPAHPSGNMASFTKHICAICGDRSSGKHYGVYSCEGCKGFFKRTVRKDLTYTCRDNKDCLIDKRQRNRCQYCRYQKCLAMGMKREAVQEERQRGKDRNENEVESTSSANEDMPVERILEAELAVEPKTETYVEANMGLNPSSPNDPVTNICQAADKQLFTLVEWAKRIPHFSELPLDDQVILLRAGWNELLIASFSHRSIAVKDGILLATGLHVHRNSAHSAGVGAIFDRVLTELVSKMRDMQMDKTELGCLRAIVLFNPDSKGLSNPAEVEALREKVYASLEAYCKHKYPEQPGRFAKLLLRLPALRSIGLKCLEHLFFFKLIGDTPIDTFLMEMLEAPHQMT

Row | Structure (SMILES) | activation
39 | C=CC(=O)OCCCl | 0.279% (inactive)
40 | Cc1nc(C2CCCCC2)c(-c2ccc(S(N)(=O)=O)c(F)c2)o1 | -15.9% [at 35.3 µM] (inactive)
41 | CC(=O)c1ccc2ccccc2c1 | 1.73% (inactive)
42 | C[C@H]1C[C@H]2[C@@H]3CCC4=CC(=O)C=C[C@]4(C)[C@H]3C(=O)C[C@]2(C)[C@@]1(O)C(=O)CO | 5.35% [at 35.3 µM] (inactive)
43 | O=S(=O)(O)c1cccc(S(=O)(=O)O)c1 | -0.258% (inactive)
44 | Nc1ccncc1N | 7.5% [at 35.3 µM] (inactive)
45 | CC[N+](CC)(CC(=O)Nc1c(C)cccc1C)Cc1ccccc1 (tested in a mixture with another compound) | 2.09% [at 35.3 µM] (inactive)
46 | CN(C)CCCN(C)CCCN(C)C | 12.8% (inactive)
47 | CCCCCCCCCCCCCCCCCCO | 8.99% [at 35.3 µM] (inactive)
48 | O=C(O)Cc1csc(-c2ccc(Cl)cc2)n1 | -0.5% [at 35.3 µM] (inactive)
49 | CCCCCC(C)N (stereo not given) | -4.6% [at 35.3 µM] (inactive)
50 | Nc1ccn([C@@H]2O[C@H](CO)[C@@H](O)[C@@H]2O)c(=O)n1 | -15.9% (inactive)
51 | CN1CCC(=C2c3ccccc3CCc3cccnc32)CC1 | 1.46% [at 35.3 µM] (inactive)
52 | CCCCc1nc(Cl)c(CO)n1Cc1ccc(-c2ccccc2-c2nn[nH]n2)cc1 | 2.8% [at 35.3 µM] (inactive)
53 | c1ccc2sc(SN3CCOCC3)nc2c1 | -13.3% [at 35.3 µM] (inactive)
54 | O=C(CO)[C@@H](O)[C@H](O)[C@H](O)CO | 0.558% (inactive)
55 | CC(CC=O)CC(C)(C)C (stereo not given) | 0.54% (inactive)
56 | Clc1cc(Cl)c(Cl)nc1Cl | 5.65% (inactive)
57 | Cc1coc2ccccc2c1=O | -0.0177% [at 35.3 µM] (inactive)

Test system: not listed separately
Test: qHTS assay to identify small molecule agonists of the RXR signaling pathway - cell viability counter screen (AID 1159529; active means well fitted cell-killing curve with a large enough effect in the repeat runs; further: nearly all actives have a fitted effect of over 50% in size; further: potency means the concentration at half of the fitted maximal effect;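 on activity change, negative = cytotoxicity: HEK 293T cells carrying an RXR-alpha UAS beta-lactamase reporter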)
Conditions: RXR-alpha-bla HEK293T viability, CellTiter-Glo, 16 h; series mostly up to 76.8 µM; activity change, negative = cytotoxicity: at the top concentration
Summary of the method: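 In this parallel viability measure, GeneBLAzer RXR-alpha HEK 293T cells (2% charcoal-stripped FBS) were given a 5 hr preincubation, treated with compounds 16 hr at 37 C, and read by CellTiter-Glo luminescence.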

Row | Structure (SMILES) | activity change, negative = cytotoxicity | Potency
58 | Cc1cccc(C)c1NC(=O)CC12CCCN1CCC2 | 1.98% [at 35.3 µM] (inactive) | –
59 | C[C@@H]1C[C@H]2[C@@H]3C[C@H](F)C4=CC(=O)C(Cl)=C[C@]4(C)[C@@]3(F)[C@@H](O)C[C@]2(C)[C@@]1(O)C(=O)CO | -8.1% [at 35.3 µM] (inactive) | –
60 | C=CC(=O)OCCCl | -4.05% (inactive) | –
61 | C[N+]1(CC2COC(c3ccccc3)(c3ccccc3)O2)CCCCC1 (stereo not given) | -2.46% [at 15.8 µM] (inactive) | –
62 | CO[Si](C)(OC)c1ccccc1 | 0.375% (inactive) | –
63 | CC(C)[C@H]1CC[C@@H](C)CC1=O | -0.728% (inactive) | –
64 | Cc1nc(C2CCCCC2)c(-c2ccc(S(N)(=O)=O)c(F)c2)o1 | 4.15% [at 35.3 µM] (inactive) | –
65 | CCOC(=O)COC(=O)c1ccccc1C(=O)OCC | -0.0309% (inactive) | –
66 | CCOC(=O)c1cnc2c(cnn2CC)c1NN=C(C)C | 4.17% [at 35.3 µM] (inactive) | –
67 | CC(=O)c1ccc2ccccc2c1 | -0.373% (inactive) | –
68 | COc1ccc2cc1Oc1cc3c(cc1OC)CC[N+](C)(C)[C@H]3Cc1ccc(cc1)Oc1c(OC)c(OC)cc3c1[C@@H](C2)[N+](C)(C)CC3 | -6.39% [at 35.3 µM] (inactive) | –
69 | O=S(=O)(O)c1cccc2ccccc12 | 5.32% (inactive) | –
70 | C1CCC2(CCCCO2)OC1 | -1.37% (inactive) | –
71 | C[C@H]1C[C@H]2[C@@H]3CCC4=CC(=O)C=C[C@]4(C)[C@H]3C(=O)C[C@]2(C)[C@@]1(O)C(=O)CO | -3.6% [at 35.3 µM] (inactive) | –
72 | CC1=NN(c2cc(S(=O)(=O)O)ccc2Cl)C(=O)C1N=Nc1ccccc1 (stereo not given) | -0.86% (inactive) | –
73 | O=S(=O)(O)c1cccc(S(=O)(=O)O)c1 | -9.15% (inactive) | –
74 | Nc1ccncc1N | 0.813% [at 35.3 µM] (inactive) | –
75 | CCN(Cc1ccccc1)c1ccccc1 | -9.61% (inactive) | –
76 | CC[N+](CC)(CC(=O)Nc1c(C)cccc1C)Cc1ccccc1 (tested in a mixture with another compound) | -0.363% [at 35.3 µM] (inactive) | –

Row | Structure (SMILES) | activity change, negative = cytotoxicity | Potency
77 | CN(C)CCCN(C)CCCN(C)C | 2.52% (inactive) | –
78 | Cc1ccnc(NS(=O)(=O)c2ccc(N)cc2)n1 | 0.135% [at 35.3 µM] (inactive) | –
79 | CCCCCCCCCCCCCCCCCCO | 7.37% [at 35.3 µM] (inactive) | –
80 | O=C(O)Cc1csc(-c2ccc(Cl)cc2)n1 | 11.9% [at 35.3 µM] (inactive) | –
81 | NC(=O)N1c2ccccc2CC(=O)c2ccccc21 | -2.04% [at 35.3 µM] (inactive) | –
82 | CCCCCC(C)N (stereo not given) | 0.724% [at 35.3 µM] (inactive) | –
83 | Nc1ccn([C@@H]2O[C@H](CO)[C@@H](O)[C@@H]2O)c(=O)n1 | -0.39% (inactive) | –
84 | CN1CCC(=C2c3ccccc3CCc3cccnc32)CC1 | 2.08% [at 35.3 µM] (inactive) | –
85 | CCCCc1nc(Cl)c(CO)n1Cc1ccc(-c2ccccc2-c2nn[nH]n2)cc1 | -1.68% [at 35.3 µM] (inactive) | –
86 | c1ccc2sc(SN3CCOCC3)nc2c1 | -4% [at 35.3 µM] (inactive) | –
87 | CCN(C=O)CC | – | 50.3 µM (active)
88 | CC(=O)C1CCCCC1=O (stereo not given) | 6.69% (inactive) | –
89 | COc1cc(-c2ccc(=O)[nH]n2)ccc1OC(F)F | 5.49% [at 35.3 µM] (inactive) | –
90 | CCCc1ncc(C[n+]2ccccc2C)c(N)n1 | 0.473% [at 35.3 µM] (inactive) | –
91 | O=C(CO)[C@@H](O)[C@H](O)[C@H](O)CO | 4.58% (inactive) | –
92 | CC(CC=O)CC(C)(C)C (stereo not given) | -7.03% (inactive) | –
93 | Clc1cc(Cl)c(Cl)nc1Cl | 5.6% (inactive) | –
94 | CCNS(=O)(=O)c1ccc(C)cc1 | 0.75% (inactive) | –
95 | Cc1coc2ccccc2c1=O | 10.3% [at 35.3 µM] (inactive) | –
